# m5-HT2A agonist – mouse HTR2A agonism via beta-arrestin recruitment; 360,000 compounds, 0.66% hits; P35363; activation, % at 7.6 µM; CHO-K1 mHTR2A beta-arrestin complementation, luminescence; percent of 30 µM serotonin response;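 active = activation above a run cutoff, the mean activation of all tested compounds plus 3 SD, cut at about 14% in these data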;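 also: 0% = plate median of compound wells and 100% = 30 µM serotonin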
# Target sequence (P35363 whole entry, looked up): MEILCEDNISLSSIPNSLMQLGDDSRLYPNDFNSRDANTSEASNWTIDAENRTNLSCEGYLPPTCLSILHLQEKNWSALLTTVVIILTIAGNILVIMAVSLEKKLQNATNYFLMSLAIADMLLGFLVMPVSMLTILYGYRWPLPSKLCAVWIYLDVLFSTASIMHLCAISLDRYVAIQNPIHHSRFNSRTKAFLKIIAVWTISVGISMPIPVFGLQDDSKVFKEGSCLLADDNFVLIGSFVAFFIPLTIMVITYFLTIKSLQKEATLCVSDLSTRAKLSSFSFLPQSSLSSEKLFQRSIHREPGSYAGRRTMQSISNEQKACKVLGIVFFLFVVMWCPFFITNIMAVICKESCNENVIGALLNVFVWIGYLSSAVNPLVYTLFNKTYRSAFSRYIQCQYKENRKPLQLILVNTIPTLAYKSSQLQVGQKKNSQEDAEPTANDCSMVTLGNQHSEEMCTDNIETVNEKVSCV
# MEX-5 binding – C. elegans MEX-5 TCR-2 RNA binding activity; MEX-5/FITC-TCR2 RNA binding, fluorescence polarization; stronger effect = lower value; activity score (negative = inhibition of binding), % at 10 µM; AID 1832; 300,000 compounds, 0.38% hits; Q9XUB2;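 active = inhibition past about -25% in most replicates, and total fluorescence under double the plate's negative control median, limit read from the data; inconclusive = replicates evenly split on the limit, or fluorescence at least double controls; inactive = too little inhibition in most replicates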;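 also: 0% = DMSO and -100% = 5 µM competing unlabeled TCR2 RNA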
# JMJD2C inh – human JMJD2C demethylase inhibition; Q9H3R0; GST-JMJD2C(1-420) H3K9me3 demethylation, DELFIA europium; inhibition, % at 2.35 µM; 330,000 compounds, 0.069% hits;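 active = more than half of a compound's replicate wells show inhibition beyond 50%, single wells judged on their own value; inconclusive = some, but no more than half, of replicates pass 50% inhibition; inactive = no replicate passes 50% inhibition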;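 also: signal counts dimethyl H3K9 product captured on neutravidin plate; 0% = median of DMSO wells and 100% = 0.3 times that DMSO median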
# V-ATPase pHluor – regulators of yeast V-ATPase proton transport. response, % at 10 µM. S. cerevisiae, pHLuorin cytosolic pH fluorescence. 350,000 compounds, 0.37% hits. AID 504577; in the data active = response mostly above about 7.3%, no sharp cut-off; inactive = mostly below about 5.4%; also: actives read high
# VLA-4 inh – inhibition in a human VLA-4 binding assay | inhibition, % (about 7 µM as worked out from the volumes in the protocol) | 330,000 compounds, 0.2% hits | P13612 | AID 2557 | VLA-4 expressing cells, ligand binding flow cytometry; in the data active = inhibition above about 50%
# Granule exo inh – lytic granule exocytosis inhibition; TALL-104 LAMP-1 surface exposure, flow cytometry; cells stimulated with thapsigargin and PMA; inhibition, % at 10 µM; 360,000 compounds, 0.66% hits;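 active = inhibition above about 55%, limit read from the data; inconclusive = no clear call, values can overlap the other calls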
# V-ATPase pH SP – regulators of yeast V-ATPase proton transport; shares compounds with V-ATPase pHluor; S. cerevisiae pHLuorin cytosolic pH; response, % at 10 µM; 980 compounds, 2% hits; AID 602197; in the data active = response above about 24%;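 also: plate controls were vehicle wells for no effect and positive control wells for full effect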
# * hit, by the source's call; ? = inconclusive; . = no result shown. Most compounds without a hit are left out; they make up all but 2.2% or so of the library.
SMILES,m5-HT2A agonist,MEX-5 binding,JMJD2C inh,V-ATPase pHluor,VLA-4 inh,Granule exo inh,V-ATPase pH SP
Cc1cc(C)c2cccc(N)c2n1,1.1,1.2,9.0,31.1*,13.8,1.7,0.4
C=CCn1cc(C(C)=O)c(=O)[nH]c1=O,3.9,-1.3,10.4,6.4*,4.4,-1.8,-1.9
CNC(=O)c1cc(C(=O)c2ccc(Cl)cc2)c(Br)[nH]1,-0.1,1.7,9.2,4.7,7.8,-8.5,.
COC(=O)c1sccc1NC(=O)Nc1ccccc1F,2.3,-1.1,8.4,-1.8,-1.5,-0.9,.
COc1ccc(N2CCN(C(=O)c3cccc(NC4=NC5CS(=O)(=O)CC5S4)c3)CC2)cc1 (centres undefined),-4.0,-0.8,11.2,-3.6,10.4,-3.4,.
CCCNC(=O)c1ccc(N2CCC3(CC2)CC(c2cccc(Br)c2)=NO3)c(NC(=O)c2ccc(Br)cc2)c1,0.8,4.6,-7.5,-6.3,.,-6.8,.
COc1ccc(N(CC(=O)NCC2CCCO2)S(=O)(=O)c2ccccc2)cc1OC (centres undefined),-4.5,0.3,-0.7,2.7,-3.5,-10.4,.
COc1cc(OC)c(C(=O)OCC(=O)Nc2nnc(-c3ccccc3)o2)cc1OC,-7.7,.,2.7,12.5*,4.5,-2.0,2.5
COc1ccc(S(=O)(=O)N2CCOCC2)cc1C(=O)Nc1ccc(N2CCCCCC2)cc1,-4.2,.,.,-3.3,.,2.7,.
CCOC(=O)Cn1c(=O)cc(C)c2ccccc21,1.1,-0.8,12.0,-6.0,4.4,-4.4,-0.6
O=C(NCc1ccccc1)C1CC(=O)N(C2CCCCCC2)C1 (centres undefined),-1.2,0.5,-3.9,-1.4,7.1,-2.4,.
COc1ccccc1Nc1nc(-c2cccnc2)cs1,-4.3,1.8,19.7,4.1,23.6,-3.8,.
CSc1ccc(S(=O)(=O)NCC(=O)OCC(=O)N(C)C2CCCCC2)cc1[N+](=O)[O-],3.6,3.5,-1.5,-3.2,20.5,1.1,.
COc1ccc(CN2CCN(Cc3c[nH]c4ccccc34)CC2CCO)cc1C (centres undefined),13.2,0.7,-2.7,0.5,10.6,53.9,.
CN(C(=O)CSc1nc(N)c2c3c(sc2n1)CSC(C)(C)C3)c1ccccc1,1.8,1.2,1.4,9.8*,0.0,14.1,0.3
COc1ccc(OCCN2CCOCC2)cc1,1.2,-2.0,-2.1,-1.9,8.1,0.2,.
O=C(NCc1ccco1)Nc1ccc(Br)cc1,-1.6,-1.6,0.8,11.4*,28.1,2.5,0.1
Cc1ccc(S(=O)(=O)/N=C(/Nc2ccc(O)c(C(=O)O)c2)c2ccccc2)cc1,12.9,.,-2.5,11.5*,8.0,-11.6,-0.7
O=C(CSc1nc2ccccc2o1)Nc1nc2ccc(Br)cc2s1,-1.7,-3.6,13.2,-0.3,-9.5,1.1,.
CCN1CCN(c2nc(Nc3ccc(C)c(C)c3)nc(N)c2[N+](=O)[O-])CC1,-12.4,-0.3,7.0,-1.0,0.2,3.3,.
CC(CNc1ccc(Cl)cc1)(CNc1ccc(Cl)cc1)[N+](=O)[O-],-1.6,.,.,8.8*,.,2.7,1.7
N#Cc1c(NC(=O)Cn2nc(C(F)(F)F)c3c2CCCC3)sc2c1CCC2,-2.1,-4.3,-3.1,10.2*,-11.3,4.1,14.1
COC(=O)Cn1cnc2c(cnn2-c2ccc(C)cc2)c1=O,0.4,-1.1,-28.5,2.1,2.5,2.0,.
CNCc1cc(Cl)cc(OC)c1OC(C)C,0.1,-1.0,-1.4,7.7*,.,-0.1,-2.1
CCC(=O)Nc1cccc(C2=NN(c3ccccc3)C(c3ccc(OC)cc3)C2)c1 (centres undefined),1.1,1.8,-5.9,1.9,2.5,7.5,.
CC(c1ccco1)N(C(=O)C12CC3(C)CC(C)(CC(C)(C3)C1)C2)c1ccccn1 (centres undefined),4.9,-0.4,12.7,12.7*,2.5,4.6,-2.9
Cc1ccc(/C=C/C(=O)c2ccc(N3CCOCC3)cc2)s1,-1.4,?,1.8,10.1*,-10.3,1.9,-1.0
O=C(Cn1nnc(-c2ccc(F)cc2)n1)NC(=O)NC1CCCCC1,10.3,.,.,.,.,1.5,.

# Screening data as filed in PubChem BioAssay.
